# Measurements as given in PubChem BioAssay (Tox21).
# Inconclusive results are not listed. The source made the active and inactive calls. The call rests on the fitted dose curve; in most records, active means well fitted inhibition curve with a large enough effect in the signal ratio in the repeat runs; inconclusive means weak or mixed curves, or effect the other way; inactive means flat fitted curve, though single readings scatter; the % refers to the signal ratio.
# Assay: qHTS assay for small molecule disruptors of the mitochondrial membrane potential (AID 720635)
# Settings: HepG2 mitochondrial membrane potential, Mito-MPS dye ratio; series mostly up to 83.2 µM; ratio activity, negative = MMP loss: at the top concentration
# Excerpt: U.S. Tox21 Program National Center for Advancing Translational Sciences [NCATS] NIH Chemical Genomics Center [NCGC] U.S. Environmental Protection Agency [EPA] National Institutes of Environmental Health Sciences [NIEHS] National Toxicology Program [NTP] U.S. Food and Drug Administration [FDA] Tox21 Assay Overview: Mitochondrial membrane potential (MMP), one of the parameters for mitochondrial function, is generated by mitochondrial electron transport chain that creates an electrochemical gradient by a series of redox reactions. This gradient drives the synthesis of ATP, a crucial molecule for various cellular processes. Measuring MMP in living cells is commonly used to assess the effect of chemicals on mitochondrial function. […] The dye accumulates in the mitochondria of healthy cells as aggregates, with red fluorescence. The mitochondrial potential collapses and the dye can no longer accumulate in the mitochondria and remains in the cytoplasm in monomers, with green fluorescence.
# Tox21 Assay Protocol Summary: 2,000 HepG2 cells in 5 uL/well were dispensed into black, clear-bottom 1536-well plates using a Multidrop Combi (Thermo Scientific) dispenser. The assay plates were incubated overnight at 37C to allow cells to attach to the wells, followed by the transfer of 23 nL compound or DMSO vehicle by a pin tool (Kalypsys). The plates were incubated for 1 hr at 37C and 5% CO2, followed by the addition of 5 uL of 2X Mito-MPS dye (BD Biosciences) into each well using Flying Reagent Dispenser (Aurora Discovery) and then following 30 min incubation at 37C. Fluorescence intensity (490nm excitation and 535nm emission for monomers; and 540nm excitation and 590nm emissions for aggregates) was measured using an Envision plate reader.
# On the % scale 0 is the no-effect control and ±100 the full control effect; potency means the concentration at half of the fitted maximal effect.
Structure (SMILES),"ratio activity, negative = MMP loss",Potency
C[N+]1(C)CCCCC1,7.76% (inactive),
CCOC(=O)CC(SP(=S)(OC)OC)C(=O)OCC (stereo not given),11.2% (inactive),
O=c1[nH]c2ccccc2o1,18.3% (inactive),
NC(=O)OCCCc1ccccc1,22.1% (inactive),
S=C=S,-12% (inactive),
CCCCCCCC(=O)Cl,-14.2% [at 95.3 µM] (inactive),
Nc1c(Cl)c(F)nc(OCC(=O)O)c1Cl,19.1% (inactive),
O=C(Cl)C(Cl)(Cl)Cl,-12.9% [at 95.3 µM] (inactive),
Oc1ccc(Cc2ccc(O)cc2)cc1,,54.9 µM (active)
C=CC1(C)OC(=O)N(c2cc(Cl)cc(Cl)c2)C1=O (stereo not given),,54.5 µM (active)
N#CN,,inactive
Cn1c(N)nc2c3cccnc3ccc21,-6.91% (inactive),
CCC1(CC)C(=O)C=CNC1=O,15% (inactive),
COc1ccc2c(C(=O)c3ccc(Cl)cc3)c(C)n(CC(=O)O)c2c1,9.02% (inactive),
C[C@H](N)C(=O)c1ccccc1,,inactive
CCC(=O)OC1(c2ccccc2)CCN(C)CC1,17.1% [at 95.3 µM] (inactive),
ClC1=C(Cl)C2(Cl)C(CBr)CC1(Cl)C2(Cl)Cl (stereo not given),,27.3 µM (active)
CC(C)NCC(O)c1ccc([N+](=O)[O-])cc1 (stereo not given),-22.3% (inactive),
O=C(Cl)CCl,11.8% [at 95.3 µM] (inactive),
CCOC(=O)N(C)N=O,10.1% (inactive),

Structure (SMILES),"ratio activity, negative = MMP loss",Potency
CCOP(=S)(OCC)SCCl,-14.5% (inactive),
COc1cc(CCN)cc(OC)c1OC,15.8% [at 95.3 µM] (inactive),
CC(C)(C)NC[C@H](O)c1ccc(O)cc1Cl,10.3% (inactive),
CC(C)[N+](C)(CCC(C(N)=O)(c1ccccc1)c1ccccc1)C(C)C,5.61% [at 39.1 µM] (inactive),
CS(=O)(=O)Cl,4.37% [at 95.3 µM] (inactive),
Cn1c(CCCC(=O)O)nc2cc(N(CCCl)CCCl)ccc21,-7.92% (inactive),
CCCCCCC1CCOC1=O (stereo not given),14.5% (inactive),
C/C(=N\NC(=O)Nc1cc(F)cc(F)c1)c1ncccc1C(=O)O,-22.3% (inactive),
C[C@@H](N)[C@@H](O)c1ccccc1,-10.3% [at 39.1 µM] (inactive),
C=C(Cl)CCl,8.52% (inactive),
O=P(O)(O)c1ccccc1,20.4% (inactive),
NNCc1ccccc1,,24.8 µM (active)
O=C(Cl)OCc1ccccc1,-9.89% [at 95.3 µM] (inactive),
CCNc1nc(NCC)nc(SC)n1,-19.2% (inactive),
O=C1CCCCC1Cl (stereo not given),21.3% [at 95.3 µM] (inactive),
CC(=O)OCC1=C(C(=O)O)N2C(=O)[C@@H](N)[C@H]2SC1,8.99% [at 39.1 µM] (inactive),
N=C(N)[Se],10.2% [at 95.3 µM] (inactive),
COc1ccc(CN2CCNCC2)c(OC)c1OC,-14% [at 39.1 µM] (inactive),
CCN(CCO)CCn1c(Cc2ccccc2)nc2c1c(=O)n(C)c(=O)n2C,11.8% (inactive),
CCC1(c2ccccc2)C(=O)N(COC)C(=O)N(COC)C1=O,-10.7% (inactive),
